{
  "source": "PubChem BioAssay (EPA / NIEHS)",
  "note": "Values joined by “and” are separate entries in the source; they are usually repeats but may differ in a detail not shown here. Equal entries are not always repeated. More than one record can exist for a structure, and the calls need not agree. Active and inactive are the calls of the source. How the source made its calls: active means hit-call score of the fitted dose curve at least 0.9, where 1 is the maximum; inactive means score below 0.9.",
  "data": [
    {"read-out": "CD38, CD38 (gene 952)", "assay": "BSK_SAg_CD38: BioMAP Diversity Plus: SAg Assay for CD38 Biomarker Activity (AID 2283087)", "details": "primary human HUVEC with PBMC; actives raise or lower the signal", "procedure": "BSK_SAg is a cell-based, multiplexed-readout assay that uses umbilical vein endothelium and peripheral blood mononuclear cells, a human vascular primary cell co-culture, with measurements taken at 24 hours after chemical dosing in a 96-well plate.BSK_SAg_CD38 is one of 10 assay component(s) measured or calculated from the BSK_SAg assay. It is designed to make measurements of enzyme-linked immunosorbent assay, a form of binding reporter, as detected with fluorescence intensity signals by Enzyme-linked immunosorbent assay technology.Data from the assay component BSK_SAg_CD38 was analyzed into 1 assay endpoint. This assay endpoint, BSK_SAg_CD38, was analyzed with bidirectional fitting relative to DMSO as the negative control and baseline of activity. Using a type of binding reporter, gain or loss-of-signal activity can be used to understand changes in the signaling as they relate to the gene CD38. Furthermore, this assay endpoint can be referred to as a primary readout, because this assay has produced multiple assay endpoints where this one serves a signaling function. To generalize the intended target to other relatable targets, this assay endpoint is annotated to the cytokine intended target family, where the subfamily is other cytokine.\nThe levels of cell surface (or secreted, indicated by the prefix \"s\") biomarker endpoints were measured by ELISA. Overt cytotoxicity to cells in confluent adherent cultures (all systems other than the BT system) was assessed by measuring total protein levels using sulforhodamine B (SRB) staining in parallel cultures at the time of biomarker measurements, indicated as SRB endpoints. For proliferation assays for adherent cell types, individual cell types are cultured at sub-confluence and relative cell numbers quantified by SRB staining at time points optimized for each system (48 h: 3C and CASM3C systems; 72 h: BT and HDF3CGF systems; 96 h: SAg system). SRB was performed by staining cells with 0.1% SRB after fixation with 10% TCA and reading wells at 560 nm.Viability and proliferation of PBMC (T cells) was quantified by Alamar Blue reduction for the SAg and BT systems. For PBMC viability (referred to as PBMC Cytotoxicity within the assay endpoint names), cells were plated (75,000/well in a 96-well plate) and then chemical samples added for 1 h before addition of activators, SEB and TSST-1 (20 ng/mL final concentration each). Cells were incubated for 90 h. Then, Alamar Blue (20 uL/well) (Invitrogen, Cat DAL1100) was added for 6 h, and the plates were read with a fluorescence microplate reader at 546/580 nm (excitation/emission). For PBMC proliferation, cells were plated and activated as above but incubated for only 16 h prior to addition of Alamar Blue. Plates were read after 6 h.", "values": [
      {"smiles": "C=C(C)C(=O)OCCC(F)(F)C(F)(F)C(F)(F)C(F)(F)C(F)(C(F)(F)F)C(F)(F)F", "outcome": "inactive"},
      {"smiles": "O=C(O)C(F)(OC(F)(F)C(F)(OC(F)(F)C(F)(F)C(F)(F)F)C(F)(F)F)C(F)(F)F", "note": "(stereo not given)", "outcome": "inactive"},
      {"smiles": "CCc1c(Br)c(Br)c(Br)c(Br)c1Br", "AC50": "20 µM (active)"},
      {"smiles": "O=C(O)C(F)(F)C(F)(F)C(F)(F)F", "outcome": "inactive"},
      {"smiles": "OCC(F)(F)C(F)(F)C(F)(F)C(F)(F)C(F)(F)C(F)(F)F", "AC50": "9.86 µM (active) and 5.95 µM (active)"},
      {"smiles": "CCN(CC)c1ccc2c(C)cc(=O)oc2c1", "outcome": "inactive"},
      {"smiles": "CCCCOCCOCCOC(=O)CCCCC(=O)OCCOCCOCCCC", "outcome": "inactive"},
      {"smiles": "C=CC(=O)OCC(F)(F)C(F)(F)C(F)(F)C(F)(F)C(F)(F)C(F)(F)C(F)(F)F", "outcome": "inactive"},
      {"smiles": "N=C(N)C(F)(F)C(F)(F)C(F)(F)C(F)(F)C(F)(F)C(F)(F)C(F)(F)F", "outcome": "inactive", "AC50": "53.6 µM (active)"},
      {"smiles": "O=C(O)C(F)(F)C(F)(F)C(F)F", "outcome": "inactive"},
      {"smiles": "FC(F)(I)C(F)(F)C(F)(F)C(F)(F)I", "outcome": "inactive"},
      {"smiles": "CCCCCCCCCCCCCCCC[N+](C)(C)Cc1ccccc1", "AC50": "13 µM (active)"},
      {"smiles": "OCC(F)(F)C(F)(F)C(F)(F)F", "outcome": "inactive"},
      {"smiles": "CCO[Si](CCC(F)(F)C(F)(F)C(F)(F)C(F)(F)C(F)(F)C(F)(F)F)(OCC)OCC", "outcome": "inactive"},
      {"smiles": "O=C(O)C(F)(F)C(F)(F)C(F)(F)C(F)(F)C(F)(F)C(F)(F)C(F)(F)C(F)(F)C(F)(F)C(F)F", "AC50": "48.3 µM (active) and 46.3 µM (active)"},
      {"smiles": "CCCCC(CC)COP(=O)(O)OCC(CC)CCCC", "note": "(stereo not given)", "outcome": "inactive"},
      {"smiles": "FC(F)(F)C(F)(F)C(F)(F)C(F)(F)C(F)(F)C(F)(F)C(F)(F)C(F)(F)CCS", "outcome": "inactive"},
      {"smiles": "O=S(=O)(OCC(F)F)C(F)(F)F", "outcome": "inactive", "AC50": "0.22 µM (active)"},
      {"smiles": "Oc1ccc(Nc2ccccc2)cc1", "AC50": "20 µM (active)"},
      {"smiles": "O=C(Cl)C(F)(F)C(F)(F)C(F)(F)C(F)(F)C(F)(F)C(F)(F)C(F)(F)C(F)(F)F", "outcome": "inactive", "AC50": "39.6 µM (active) and 30 µM (active)"},
      {"smiles": "OCC(F)(F)C(F)(F)C(F)(F)C(F)F", "outcome": "inactive"},
      {"smiles": "CC(=O)Nc1ccc(N=Nc2cc(C)ccc2O)cc1", "AC50": "7.17 µM (active)"},
      {"smiles": "FC(F)(F)C(F)(F)C(F)(F)C(F)(F)CCI", "outcome": "inactive"},
      {"smiles": "Nc1ccc([N+](=O)[O-])cc1O", "outcome": "inactive"},
      {"smiles": "CS(C)(=O)=O", "outcome": "inactive"},
      {"smiles": "Cc1ccc(S(=O)(=O)OCC(F)(F)C(F)(F)C(F)(F)C(F)(F)C(F)(F)C(F)F)cc1", "outcome": "inactive"},
      {"smiles": "FC1CC(F)(F)C(F)(F)C1(F)F", "note": "(stereo not given)", "outcome": "inactive"},
      {"smiles": "OCCCC(F)(F)C(F)(F)C(F)(F)F", "outcome": "inactive"},
      {"smiles": "O=C(O)C(F)(F)C(F)(F)C(F)(F)C(F)(F)C(F)(F)C(F)(F)C(F)(F)C(F)(F)C(F)(F)C(F)(F)C(F)(F)C(F)(F)C(F)(F)F", "outcome": "inactive"},
      {"smiles": "CC(C)(C)C(=O)CC(=O)C(F)(F)C(F)(F)C(F)(F)F", "outcome": "inactive"},
      {"smiles": "FC(F)(F)C(F)(F)C(F)(F)C(F)(F)C(F)(F)CCI", "outcome": "inactive"},
      {"smiles": "O=C(O)C(F)(F)C(F)(F)C(F)(F)C(F)(F)C(F)(F)C(F)(F)C(F)(F)C(F)(F)C(F)(F)C(F)(F)C(F)(F)C(F)(F)F", "outcome": "inactive"},
      {"smiles": "CCCCNc1ccccc1", "outcome": "inactive"},
      {"smiles": "FC(F)(F)C(F)(F)C(F)(F)C(F)(F)C(F)(F)C(F)(F)C(F)(F)I", "outcome": "inactive"},
      {"smiles": "FC(F)(F)C(F)(F)C(F)(F)C(F)(F)C(F)(F)C(F)(F)CC1CO1", "note": "(stereo not given)", "outcome": "inactive"},
      {"smiles": "C=CC(F)(F)C(F)(F)C(F)(F)C(F)(F)C(F)(F)C(F)(F)C(F)(F)C(F)(F)C=C", "outcome": "inactive"},
      {"smiles": "C=CC/C=C/C/C=C/C/C=C/C", "outcome": "inactive"}
    ]}
  ]
}
